Consider 38 molecules from PubChem BioAssay (NCATS).

SMILES strings stand for the structures. Inconclusive results are not listed. A call without a number means that no potency is given here. Unmarked numbers belong to inactive results. The source made the active and inactive calls. The call rests on the fitted dose curve.

Nucleoprotein (Lymphocytic choriomeningitis virus (strain Armstrong)), sequence (P09992 whole entry, looked up): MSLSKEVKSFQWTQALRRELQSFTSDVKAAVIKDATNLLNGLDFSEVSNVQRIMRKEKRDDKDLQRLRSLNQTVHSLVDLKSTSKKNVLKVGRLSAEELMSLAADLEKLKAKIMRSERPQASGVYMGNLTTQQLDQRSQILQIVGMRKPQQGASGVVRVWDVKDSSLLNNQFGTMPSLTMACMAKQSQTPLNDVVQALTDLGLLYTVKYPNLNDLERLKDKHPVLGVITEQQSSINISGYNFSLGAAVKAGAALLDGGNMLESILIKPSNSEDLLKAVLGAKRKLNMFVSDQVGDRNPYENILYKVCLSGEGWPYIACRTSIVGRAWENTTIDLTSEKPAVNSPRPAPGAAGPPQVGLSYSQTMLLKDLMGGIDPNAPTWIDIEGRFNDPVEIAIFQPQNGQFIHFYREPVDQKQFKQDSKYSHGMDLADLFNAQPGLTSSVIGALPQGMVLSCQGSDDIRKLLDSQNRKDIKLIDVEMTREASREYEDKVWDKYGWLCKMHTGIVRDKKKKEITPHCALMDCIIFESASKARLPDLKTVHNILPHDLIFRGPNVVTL

The assay concerns the target Nucleoprotein (Lymphocytic choriomeningitis virus (strain Armstrong)) (UniProt P09992). Kind of assay: qHTS for Inhibitors of the Functional Ribonucleoprotein Complex (vRNP) of Lymphocytic Choriomeningitis Arenaviruses (LCMV): LCMV Primary Screen - GLuc reporter signal (AID 1347086). Further: nearly all actives have a fitted effect of over 70% in size. The following applies: LCMV minigenome vRNP cell assay, Gaussia luciferase reporter; series mostly up to 57.5 µM.
As to `c1ccc2sc(SSc3nc4ccccc4s3)nc2c1`, the Potency entry was “inactive”. With `CN1C(C)(C)CCCC1(C)C`, the Potency result was “inactive”. Same read-out and setting: as for `CCCC(=O)OCOC(=O)C1=C(C)NC(C)=C(C(=O)OC)C1c1cccc(Cl)c1Cl` (stereo not drawn), the entry is “inactive”. Still for that read-out and setting: the same measure for `C[C@@H]1CN(c2c(F)c(F)c3c(=O)c(C(=O)O)cn(C4CC4)c3c2F)C[C@H](C)N1`: “inactive”; for `CN1CCN(N)CC1`: “inactive”; for `CC(=O)Oc1cc(C(C)C)c(OCCN(C)C)cc1C`: “inactive”. As for `CCCCCCCCCCCCCCCC(=O)NCCO`, the Potency entry is “inactive”. With `Cc1c(NC(=O)c2cccnc2)c(=O)n(-c2ccccc2)n1C`, the Potency result was “inactive”.

Turning to `NC(Cc1ccc(Cl)cc1)C(=O)O` (stereo not drawn), the Potency entry was “inactive”.

Consider `COc1ccc(C(=O)c2ccccc2O)c(O)c1`, for which the Potency result is “inactive”.

As to `COC(=O)N/N=C/c1c[n+]([O-])c2ccccc2[n+]1[O-]`, the Potency entry was “inactive”.

Regarding `Cc1cc(C(C#N)c2ccc(Cl)cc2)c(Cl)cc1NC(=O)c1cc(I)cc(I)c1O` (stereo not drawn), the Potency entry is “inactive”. For `O=C(O)[C@@H]1CSCN1`, the Potency result was “inactive”. In the case of `COc1ccc(Cc2cnc(N)nc2N)cc1OC`, the Potency entry is “inactive”. The same measure, in the same setting: the same measure for `CN(C)[C@@H]1C(=O)C(C(N)=O)=C(O)[C@@]2(O)C(=O)C3=C(O)c4c(O)cccc4C[C@H]3C[C@@H]12`: “inactive”. The same measure, in the same setting: as for `CCCCOCCOC(=O)c1cccnc1`, the entry is “inactive”. Still for that read-out and setting: as for `CC1(C)O[C@H]2CC(=O)OC[C@]23[C@H]2CC[C@@]4(C)[C@H](c5ccoc5)OC(=O)[C@H]5O[C@]54[C@]2(C)C(=O)C[C@@H]13`, the entry is “inactive”. For the molecule `NCCNCCNCCNCCN`, the activity change, negative = inhibition is -1.94% [at 11.5 µM]. As for `CC(=O)OCC(=O)[C@@]1(OC(C)=O)[C@@H](C)C[C@H]2[C@@H]3C[C@H](F)C4=CC(=O)C=C[C@]4(C)[C@@]3(F)[C@@H](O)C[C@@]21C`, the Potency entry is “inactive”. On the same count and under the same terms, as for `COc1ccc(C(=O)N2CCN(CC(=O)N3CCOCC3)CC2)cc1`, the entry is “inactive”. Still for that read-out and setting: as for `Cc1c(N(C)CS(=O)(=O)O)c(=O)n(-c2ccccc2)n1C`, the entry is “inactive”; as for `CCCCCCCC/C=C/C(=O)O`, “inactive”. With `CCN1CC(CCN2CCOCC2)C(c2ccccc2)(c2ccccc2)C1=O` (stereo not drawn), the Potency entry was “inactive”. On the same count and under the same terms, the same measure for `CC(=O)OCC(COC(C)=O)OC(C)=O`: “inactive”; for `O=C(O)c1cc(-c2ccccc2)nc2ccccc12`: “inactive”. Still for that read-out and setting: as for `Cc1ccc2ccc(Cl)cc2n1`, the entry is “inactive”; as for `CNCC(O)c1ccc(O)c(O)c1` (stereo not drawn), “inactive”. Take `CC(C)(Sc1cc(C(C)(C)C)c(O)c(C(C)(C)C)c1)Sc1cc(C(C)(C)C)c(O)c(C(C)(C)C)c1`: the Potency result is “inactive”.

Turning to `COc1ccc(C(=O)CC(=O)c2ccc(C(C)(C)C)cc2)cc1`, the Potency entry was “inactive”. The same measure, in the same setting: the same measure for `Cc1cc(NS(=O)(=O)c2ccc(N)cc2)no1`: “inactive”; for `CC(=O)Oc1cccc(O)c1`: “inactive”. The same measure, in the same setting: the same measure for `Cc1nc2c([nH]1)c(=O)n(C)c(=O)n2Cc1ccco1`: “inactive”; for `CC(=O)N/N=C/c1ccc([N+](=O)[O-])o1`: “inactive”; for `COc1c(N2C[C@@H]3CCCN[C@@H]3C2)c(F)cc2c(=O)c(C(=O)O)cn(C3CC3)c12`: “inactive”. On the same count and under the same terms, as for `Oc1ccccc1`, the entry is “inactive”; as for `CC(=O)O[C@@H]1C(=O)O[C@@H]2[C@H]1OC(=O)[C@@H]2OC(C)=O`, “inactive”. With `CNC(=O)c1c(I)c(NC(C)=O)c(I)c(C(=O)O)c1I`, the Potency entry is “inactive”. Same read-out and setting: the same measure for `COc1ccc2c(c1)c(CC(=O)OC/C=C(\C)CC/C=C(\C)CCC=C(C)C)c(C)n2C(=O)c1ccc(Cl)cc1`: “inactive”.
